Where “and” joins values, the source holds several entries; their conditions need not be identical. Equal values may be shown once. This is part of a sample that, as a whole, favours compounds with a hit. Of some 83,000 tested, about 20% had one in any assay.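 96-well plates, one dose, 48 hours. Percent growth reported; active if below 10.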 The source holds several records for some structures; these can differ, active in one and inactive in another. Calls of active or inactive are those of the source.

For one experiment, the system named is UO-31 renal. Briefly: NCI-60 one-dose screen, 48 h (100 = growth as untreated, 0 = no growth, -100 = all killed). The note with it: 10 µM unless noted.
Consider `Oc1ccc2ccccc2c1N=Nc1ccccn1`, for which the growth is 33.1% (inactive).

Take `OC(c1cc(-c2ccc(C(F)(F)F)cc2)nc(C(F)(F)F)c1)C1CCCCN1` (stereo not given): the growth is 15.4% (inactive) and -59.3% (active) and 30.6% (inactive). Same read-out and setting: the value for `C/C(=N/NC(N)=S)c1ccc(C)cc1` was 68.1% (inactive). Still for that read-out and setting: then `N#Cc1c2ccccc2nc2ccccc12`, with 77.5% (inactive); and `O=C1CSC(=S)N1Cc1cccnc1`, with 71% (inactive); and `O=C(c1ccccc1)C(Br)[N+](=O)[O-]` (stereo not given), with 80.8% (inactive). Still for that read-out and setting: the value for `CC(/C=N/NC(N)=S)Cc1ccc(C(C)C)cc1` (stereo not given) was 45% (inactive); that for `Nc1cc(-c2ccccc2)ccc1O` was 93.4% (inactive); that for `Oc1c(C(Nc2ccccc2)c2ccccc2)ccc2cccnc12` (stereo not given) was 36.9% (inactive).

In the case of `COc1cccc2c1C(=O)c1c(O)c3c(c(O)c1C2=O)C[C@@](O)(C(=O)CO)C[C@@H]3OC1CC(OC(C)=O)C(OC(C)=O)C(C)O1` (stereo not given in full), the growth was -38.2% (active).

For `O=[N+]([O-])c1ccc([I+]c2ccccc2)cc1`, the growth is 46.9% (inactive). As to `O=C1C=CC(=O)N1c1ccccc1`, the growth was 87.4% (inactive). The same measure, in the same setting: the value for `O=[N+]([O-])CC(O)c1ccccc1` (stereo not given) was 96.8% (inactive); that for `CCCCCCCCCCCCNCCCc1ccccc1` was 60.8% (inactive); that for `CN=C(N)N/N=C(\C)c1ccc2c(c1)Cc1ccccc1-2` was -87.9% (active).

With `CCN(CC)CCNc1ccc([N+](=O)[O-])c2sc3ccccc3c(=O)c12`, the growth is -10% (active). Consider `O/N=C1\c2ccccc2-c2ccc(F)cc21`, for which the growth is 47.7% (inactive).

As to `CCN(CC)CCNC(Cc1ccccc1)c1ccc(OCc2ccccc2)cc1` (stereo not given), the growth is 41% (inactive). Same read-out and setting: the value for `c1ccc(C2NCCNC2c2ccccc2)cc1` (stereo not given) was 80.9% (inactive). Still for that read-out and setting: then `COC(=O)Nc1nc2ccc(C3(c4ccc(F)cc4)OCCO3)cc2[nH]1`, with 55.4% (inactive). With `O=[N+]([O-])c1ccc(Oc2ccccc2Cl)c([N+](=O)[O-])c1`, the growth is 81.9% (inactive). On to `O=C(O)c1ccc2c(c1)C(=O)c1ccccc1C2=O`, for which the growth is 87% (inactive).

In the case of `C=C(C(N)=O)C(N)C(=O)O` (stereo not given), the growth was 97.6% (inactive). Turning to `CCC[CH2][Sn]1([CH2]CCC)[O]C2C(CO)OC(n3ccc(N)nc3=O)C2[O]1` (stereo not given), the growth is -78.2% (active).

As for `COc1cc2c(c(OC)c1OC)-c1ccc(NCc3ccccc3)c(=O)cc1[C@@H](NC(C)=O)CC2`, the growth is 34.4% (inactive). On the same count and under the same terms, then `CCN1CCCC(Nc2cc(C)nc(/N=C(/N)Nc3ccc(Cl)c(Cl)c3)n2)C1` (stereo not given), with -81.4% (active); and `CN=C(N)N/N=C(\c1ccccc1)c1ccc(Br)cc1`, with 0.0982% (active); and `O=[n+]1c2ccccc2n([O-])c2cc(Cl)ccc21`, with 55.7% (inactive). Still for that read-out and setting: then `C(=N\Nc1ccc2ccccc2n1)/c1ccccn1`, with -29.8% (active); and `O=C(CCl)N1c2ccccc2Sc2c1ccc1ccccc21`, with 70.4% (inactive); and `CC(C)c1ccc(Nc2n[nH]c(=S)s2)cc1`, with 83.7% (inactive).

For another experiment, the system named is TK-10 renal. Described as above. The note with it: 10 µM unless noted.
`Oc1ccc2ccccc2c1N=Nc1ccccn1`: the growth was 6% (active).

As for `OC(c1cc(-c2ccc(C(F)(F)F)cc2)nc(C(F)(F)F)c1)C1CCCCN1` (stereo not given), the growth is -57.8% (active) and -14.4% (active) and 50.3% (inactive). Still for that read-out and setting: then `C/C(=N/NC(N)=S)c1ccc(C)cc1`, with 102% (inactive). For `O=C1CSC(=S)N1Cc1cccnc1`, the growth is 9.3% (active). In the case of `O=C(c1ccccc1)C(Br)[N+](=O)[O-]` (stereo not given), the growth was 106% (inactive).

For the compound `CC(/C=N/NC(N)=S)Cc1ccc(C(C)C)cc1` (stereo not given), the growth was 99.6% (inactive). Regarding `Nc1cc(-c2ccccc2)ccc1O`, the growth is 127% (inactive). For `Oc1c(C(Nc2ccccc2)c2ccccc2)ccc2cccnc12` (stereo not given), the growth was 49.4% (inactive). The same measure, in the same setting: then `C=C(CO)C(=O)OC1CC(=C)C2CC(O)C(C)C2C2OC(=O)C(=C)C12` (stereo not given), with 103% [100 µM] (inactive) and -92% [100 µM] (active); and `O=C(Cc1nc2cc(Cl)c(Cl)cc2nc1CC(=O)c1cccnc1)c1cccnc1`, with 141% (inactive).

On to `COc1cccc2c1C(=O)c1c(O)c3c(c(O)c1C2=O)C[C@@](O)(C(=O)CO)C[C@@H]3OC1CC(OC(C)=O)C(OC(C)=O)C(C)O1` (stereo not given in full), for which the growth was -36.3% (active). Turning to `O=[N+]([O-])c1ccc([I+]c2ccccc2)cc1`, the growth is 3.24% (active). `O=C1C=CC(=O)N1c1ccccc1`: the growth was 105% (inactive). Still for that read-out and setting: the value for `O=[N+]([O-])CC(O)c1ccccc1` (stereo not given) was 111% (inactive); that for `CCCCCCCCCCCCNCCCc1ccccc1` was 104% (inactive); that for `CN=C(N)N/N=C(\C)c1ccc2c(c1)Cc1ccccc1-2` was -75% (active). As for `CCN(CC)CCNc1ccc([N+](=O)[O-])c2sc3ccccc3c(=O)c12`, the growth was 63.7% (inactive).

Turning to `O/N=C1\c2ccccc2-c2ccc(F)cc21`, the growth is 84.8% (inactive). Still for that read-out and setting: the value for `COc1cc(NC(=O)C2=C(C)NC(C)=C(C(=O)Nc3cc(OC)c(Cl)cc3OC)C2c2cccc([N+](=O)[O-])c2)c(OC)cc1Cl` was 70.6% (inactive); that for `CCN(CC)CCNC(Cc1ccccc1)c1ccc(OCc2ccccc2)cc1` (stereo not given) was 64% (inactive); that for `c1ccc(C2NCCNC2c2ccccc2)cc1` (stereo not given) was 110% (inactive). As to `COC(=O)Nc1nc2ccc(C3(c4ccc(F)cc4)OCCO3)cc2[nH]1`, the growth was 47.2% (inactive). Same read-out and setting: the value for `O=[N+]([O-])c1ccc(Oc2ccccc2Cl)c([N+](=O)[O-])c1` was 98.7% (inactive); that for `O=C(O)c1ccc2c(c1)C(=O)c1ccccc1C2=O` was 105% (inactive); that for `C=C(C(N)=O)C(N)C(=O)O` (stereo not given) was 109% (inactive). On the same count and under the same terms, then `CCC[CH2][Sn]1([CH2]CCC)[O]C2C(CO)OC(n3ccc(N)nc3=O)C2[O]1` (stereo not given), with -98.2% (active). The same measure, in the same setting: then `COc1cc2c(c(OC)c1OC)-c1ccc(NCc3ccccc3)c(=O)cc1[C@@H](NC(C)=O)CC2`, with 26% (inactive); and `CCN1CCCC(Nc2cc(C)nc(/N=C(/N)Nc3ccc(Cl)c(Cl)c3)n2)C1` (stereo not given), with -88.6% (active); and `CN=C(N)N/N=C(\c1ccccc1)c1ccc(Br)cc1`, with 21.6% (inactive). Regarding `O=C(NOC(=O)c1ccccc1)c1ccccc1`, the growth is 97.8% (inactive).

As for `O=[n+]1c2ccccc2n([O-])c2cc(Cl)ccc21`, the growth is 102% (inactive). Take `C(=N\Nc1ccc2ccccc2n1)/c1ccccn1`: the growth was 48% (inactive). `O=C(CCl)N1c2ccccc2Sc2c1ccc1ccccc21`: the growth is 119% (inactive).

As for `CC(C)c1ccc(Nc2n[nH]c(=S)s2)cc1`, the growth was 93.1% (inactive).

These data come from PubChem BioAssay (NCI).
